# Reference: paper PMC5540273 (PLoS ONE, 2017)
# Key:
# Settings in all cases: concentration: 1 μM, replicates: in singlicate; n = 1
# [1] = system: T1, MINK
# T1 construct: gene MINK1
# [2] = system: MKK7
# [3] = system: MKNK1
# [4] = system: MKNK2
# [5] = system: T2, MLCK
# T2 construct: gene MYLK3
# [6] = system: T3, MLK1
# T3 construct: gene MAP3K9
# [7] = system: MLK2
# [8] = system: MLK3
# [9] = system: MRCKA
# [10] = system: T4, MRCKB
# T4 construct: gene CDC42BPB
# [11] = system: MST1R
# [12] = system: T5, MST1
# T5 construct: gene STK4
# [13] = system: T6, MST2
# T6 construct: gene STK3
# [14] = system: T7, MST3
# T7 construct: gene STK24
# [15] = system: MST4
# [16] = system: MTOR
# [17] = system: MUSK
# [18] = system: MYLK2
# [19] = system: MYLK4
# [20] = system: MYLK
# 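Note: KINOMEscan kinase panel screen.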
SMILES,%Inh [1] [%],%Inh [2] [%],%Inh [3] [%],%Inh [4] [%],%Inh [5] [%],%Inh [6] [%],%Inh [7] [%],%Inh [8] [%],%Inh [9] [%],%Inh [10] [%],%Inh [11] [%],%Inh [12] [%],%Inh [13] [%],%Inh [14] [%],%Inh [15] [%],%Inh [16] [%],%Inh [17] [%],%Inh [18] [%],%Inh [19] [%],%Inh [20] [%]
CCn1c(-c2c(N)noc2C)nc2cnccc21 [SB-737856],0,0,0,12,0,0,0,1,8,1,3,15,0,0,0,28,6,7,9,6
CCCCc1nn2ncccc2c1-c1ccnc(NC2CC2)n1 [GW684374],7,0,0,0,0,0,0,0,0,0,38,0,15,0,0,5,19,0,52,0
COc1ccc(Nc2nccc(N3CCC(NC(=O)C(C)c4ccc(Cl)cc4)CC3)n2)cc1 (stereo not shown) [GSK1379812],51,0,36,5,0,0,0,52,20,0,54,44,0,0,0,3,0,6,6,4
Nc1ncnc2occ(-c3ccc4c(c3)CCN4C(=O)Cc3cc(F)ccc3F)c12 [GSK2645446],0,0,0,0,0,0,10,6,22,0,11,21,0,13,0,3,3,27,7,9
COc1ccc(Nc2nccc(NCCNC(=O)Nc3cc(C)ccc3C)n2)cc1 [GSK1379899],0,0,0,0,0,0,36,5,1,0,15,8,0,0,0,0,0,14,0,0
COc1cccc(CNC(=O)NC2CCN(c3ccnc(Nc4ccc(F)cc4)n3)C2)c1 (stereo not shown) [GSK1379723],0,31,13,8,0,0,0,0,29,8,44,11,0,0,0,15,7,0,0,0
COc1cccc(NC(=O)Nc2ccc(C)c(-c3ccc(C(=O)Nc4ccncc4)cc3)c2)c1 [GSK1398474],6,14,4,24,6,10,14,31,13,3,57,18,0,10,0,0,1,4,3,31
O=C1NC(=O)C(c2ccc(Cl)cc2)=C1Nc1cccc(Cl)c1 [SB-317651],0,0,14,56,0,0,0,1,0,0,9,6,43,13,0,8,7,30,0,0
Cc1ccc(NC(=O)Nc2ccc(Cl)cc2)cc1-c1ccc(C(=O)Nc2ccncc2)cc1 [GSK1398472],11,21,10,7,0,0,0,15,16,0,20,8,0,0,0,18,11,0,0,2
COc1ccc2cc(-c3nc(-c4ccccc4C(C)C)[nH]c3-c3ccncc3)ccc2c1 [SB-660566],0,0,5,22,6,0,0,0,4,1,42,7,58,0,0,31,18,15,4,0
O=c1cc(N2CCOCC2)nc2n(Cc3cccc(Cl)c3Cl)c3ccccc3n12 [GSK2299009],5,28,10,8,16,0,32,36,24,14,44,39,9,6,0,19,39,17,13,31
O=c1cc(N2CCOCC2)nc2n(Cc3ccccc3F)ccn12 [GSK2297428],8,0,0,0,0,0,0,38,4,0,26,8,0,0,0,13,0,0,0,12
CNCc1ccc2nc(NC(=O)c3ccc(C(C)(C)C)cc3)cn2c1,53,8,17,10,14,8,0,6,6,14,18,16,25,7,24,2,0,7,1,24
COC(=O)C(Cc1ccccc1)NC(=O)NC1CCN(c2ccnc(Nc3ccc(F)cc3)n2)C1 (stereo not shown) [GSK1379714],2,0,0,0,5,0,0,15,22,0,39,5,0,3,0,33,8,0,13,11
Cc1ccc(NC(=O)Nc2ccc(Cl)c(C(F)(F)F)c2)cc1-c1ccc(C(=O)Nc2ccncc2)cc1 [GSK1398470],20,0,3,0,0,10,36,17,1,5,38,9,0,13,0,16,10,0,2,24
CNc1nc(-c2ccc3c(N)n[nH]c3c2)cc(N2C[C@@H](C(=O)NC3CCCCC3)OC[C@H]2C)n1 [GSK2375584],11,0,10,0,0,0,23,20,4,0,30,0,0,18,0,0,16,0,0,18

SMILES,%Inh [1] [%],%Inh [2] [%],%Inh [3] [%],%Inh [4] [%],%Inh [5] [%],%Inh [6] [%],%Inh [7] [%],%Inh [8] [%],%Inh [9] [%],%Inh [10] [%],%Inh [11] [%],%Inh [12] [%],%Inh [13] [%],%Inh [14] [%],%Inh [15] [%],%Inh [16] [%],%Inh [17] [%],%Inh [18] [%],%Inh [19] [%],%Inh [20] [%]
Cn1cncc1-c1cc2c(Nc3ccc(OCc4ccccc4)cc3)ncnc2cn1 [GW281179],0,11,0,47,0,0,0,15,21,0,49,0,0,0,0,3,12,10,0,9
COc1ccc(Nc2nccc(N3CCC(NC(=O)C(C)c4ccc(Cl)cc4)C3)n2)cc1 (stereo not shown) [GSK1379735],1,10,12,2,14,0,43,21,15,2,39,44,26,0,3,26,24,3,2,11
CSc1ccc(-c2nc3n(c2-c2ccncc2)CCC3)cc1 [SKF-105561],15,1,0,20,0,0,0,0,0,0,0,0,9,0,20,0,0,3,0,0
Cc1ccccc1-c1cc(-c2c[nH]nc2-c2ccccn2)ccn1 [GW680061],31,0,9,0,0,0,2,0,0,0,12,0,0,0,10,30,10,0,0,1
NS(=O)(=O)c1cccc(N/C=C2\C(=O)Nc3ccc(S(=O)(=O)Cc4c(Cl)cccc4Cl)cc32)c1 [GSK398099],80,0,0,12,0,0,0,0,15,0,17,0,1,0,0,11,7,0,1,18
CC(C)c1ccc(O)cc1Nc1ccnc2ccc(C(F)(F)F)cc12 [GW482059],0,0,2,10,0,0,5,13,0,0,0,0,0,0,0,6,3,3,0,3
O=C(Nc1n[nH]c2nc(-c3cccs3)c(Br)cc12)C1CCCC1 [SB-743341],8,12,23,67,86,0,38,19,0,0,17,0,51,0,2,12,37,97.7,17,24
Cc1nccc(-c2c(-c3ccc(F)cc3)ncn2CCCN2CCOCC2)n1.Cl [SB-282975],18,0,11,1,0,0,22,25,23,0,0,7,5,0,5,21,0,6,0,30
COc1ccc(CSc2nnc(-c3ccc4c(c3)CCO4)o2)cc1,0,0,0,0,0,0,15,0,0,0,13,0,0,0,0,0,0,0,3,0
COc1nccc(-c2c(-c3ccc(F)cc3)ncn2CCCN2CCOCC2)n1 [SB-282852],0,23,54,42,0,0,0,0,12,0,0,0,22,0,0,0,0,56,0,18
Fc1ccc(-c2nn3cccc(F)c3c2-c2ccncc2)cc1 [GW475620],27,16,0,0,0,2,31,18,23,34,18,30,0,0,0,20,11,0,0,14
CCc1ccc(-c2ccc3c(c2)-c2n[nH]cc2S(=O)(=O)N3C)cc1,2,0,0,0,16,13,16,0,0,6,0,8,0,0,0,0,0,0,0,0
CCn1c(-c2ccccc2)nc2cnccc21 [SB-733416],0,16,25,28,0,0,3,7,0,14,11,27,6,0,0,31,16,0,2,0
CC(=O)c1c(C)c2cnc(Nc3ccn(C)n3)nc2n(C2CCCC2)c1=O,8,0,0,0,0,0,21,0,0,5,4,2,0,10,0,14,0,0,0,0
COc1cc2ncnc(Nc3cccc(Br)c3)c2cc1OC.Cl [GI230329],40,0,,56,19,0,0,24,8,0,30,0,0,1,0,0,0,7,5,0
